Screening data: PubChem, National Center for Advancing Translational Sciences (NCATS)
IL-1B inflam inh – blocks inflammasome-driven IL-1 beta release. THP-1 LPS/ATP IL-1B secretion, AlphaLISA, 16 h; stronger effect = lower value. activity change, % at 57.5 µM. 4.7% of 360,000 active. AID 743279; in the data active = activity change below about -50%; inconclusive = mostly about -30% to -49%
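THP-1 cells pretreated 1 hr with compounds (up to 57.5 uM final), then stimulated with LPS (250 ng/mL final) plus ATP (1.25 mM final); secreted IL-1B measured by AlphaLISA after 16 hr, decreased signal indicating inhibition.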
TDP1 cell CPT – growth inhibition of DT40 Tdp1-/-;hTDP1 cells with camptothecin (screen for TDP1 inhibitors); chicken DT40 Tdp1-/-;hTDP1 cells + 20 nM CPT, ATP luminescence, 48 h; Potency, µM (series often up to 46.2 µM), for inactives: at the highest dose activity change, negative = growth inhibition, hits mostly inhibitors; AID 686979; 12% of 420,000 active; note: potency is the fitted concentration of half-maximal effect; nearly all actives have a fitted effect of over 55% in size
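Cell growth measured by CellTiter-Glo luminescence after a minimum 48 h, 37 C compound exposure with 20 nM CPT in Tdp1-knockout DT40 cells stably expressing hTDP1, seeded 400/well; qHTS titration format.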
TDP1 inh – TDP1 (human) enzyme inhibition | recombinant TDP1, AlphaScreen DNA substrate cleavage | Potency, µM (doses to about 130 µM), for the others: at the top dose activity change, negative = inhibition, hits mostly inhibitors | 0.28% of 350,000 active | AID 485290; note: potency is the fitted concentration of half-maximal effect; nearly all actives have a fitted effect of over 40% in size
Target sequence (Q9NUW8 whole entry, looked up): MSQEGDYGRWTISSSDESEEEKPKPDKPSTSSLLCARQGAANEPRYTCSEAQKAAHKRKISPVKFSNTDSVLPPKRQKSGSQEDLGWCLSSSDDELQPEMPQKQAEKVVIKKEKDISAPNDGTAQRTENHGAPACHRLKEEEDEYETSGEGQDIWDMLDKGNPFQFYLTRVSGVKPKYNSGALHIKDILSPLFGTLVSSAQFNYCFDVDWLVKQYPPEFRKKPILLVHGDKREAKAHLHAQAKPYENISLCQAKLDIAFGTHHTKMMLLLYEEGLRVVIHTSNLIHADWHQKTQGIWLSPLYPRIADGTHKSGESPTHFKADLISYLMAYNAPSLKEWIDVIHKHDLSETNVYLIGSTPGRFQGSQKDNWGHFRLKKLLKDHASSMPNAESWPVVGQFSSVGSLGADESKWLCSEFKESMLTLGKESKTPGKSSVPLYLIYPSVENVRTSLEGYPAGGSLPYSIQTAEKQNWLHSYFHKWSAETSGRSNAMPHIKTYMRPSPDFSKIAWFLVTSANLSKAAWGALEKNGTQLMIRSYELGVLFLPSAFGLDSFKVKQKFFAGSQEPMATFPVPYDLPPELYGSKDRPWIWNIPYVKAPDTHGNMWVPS
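Enzyme-compound mixtures sat 15 min at room temperature, followed by a 5 min reaction with 15 nM final substrate and 10 min with AlphaScreen beads. Recombinant human Tdp1 was used at 1 nM final.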
DT40 TDP1 no CPT – qHTS for Inhibitors of human tyrosyl-DNA phosphodiesterase 1 (TDP1): qHTS in cells in absence of CPT. DT40 Tdp1-/- hTDP1 cells, no CPT, ATP luminescence, 48 h. AID 686978, 2013. Potency, µM (top dose mostly 46.2 µM), for inactives: at the highest dose activity change, negative = growth inhibition, hits mostly inhibitors. 15% of 420,000 active; note: potency is the fitted concentration of half-maximal effect; nearly all actives have a fitted effect of over 55% in size
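DT40 Tdp1-/-;hTDP1 cells, no CPT (DMSO vehicle only), 400 cells/well; compounds pin-transferred; ≥48 hr, 37 °C; CellTiter-Glo 30 min RT dark, luminescence read.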
Giardia kill – kills Giardia lamblia | Giardia lamblia trophozoite viability | activity change, % at 7.66 µM, hits read low | 0.15% of 340,000 active | AID 540267; in the data active = activity change below about -80%; inconclusive = between about -30% and that limit;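 note: parasites exposed to compound for two days anaerobically before the ATP read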
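Giardia lamblia trophozoites (100 cells/well) were incubated with compounds for 48 h at 37 deg C under anaerobic conditions. Viability was read as ATP content by one-step luminescence after 15-30 min at room temperature.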
ELG1 DNA repair – ELG1-dependent DNA repair inhibition; HEK293T ELG1-luciferase reporter, luminescence, 16 h; DNA damage induced by 5-fluorouridine; Potency, µM (top dose mostly 46.1 µM), for the others: at the highest dose activity change, negative = inhibition, actives largely listed as inhibitors; 2.3% of 330,000 active; note: potency is the fitted concentration of half-maximal effect; nearly all actives have a fitted effect of over 55% in size
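HEK293T cells expressing luciferase-tagged ELG1 (2,000/well) received 5-Fluorouridine plus compound or DMSO for 16 hr at 37 °C. Luciferase was read by ONE-Glo luminescence after 30 min at room temperature.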
Starred values were filed as active, the others as inactive; ? = inconclusive; nt = not tested or not shown; [ ] = another dose, or the depositor's remark. Most compounds without a hit are left out; they make up all but 19% or so of the library. Unless noted, calls come from the whole dose curve; as a rule, active = well fitted curve in the direction sought with a large enough effect; inconclusive = small, poorly fitted or top-dose-only effect, or another doubt; inactive = no such curve, though single readings can be large; an effect the other way counts as inactive or inconclusive. % is set by controls: 0 for no effect and ±100 for the full control effect.

SMILES	IL-1B inflam inh	TDP1 cell CPT	TDP1 inh	DT40 TDP1 no CPT	Giardia kill	ELG1 DNA repair
CCN(CCNC(=O)C1CCN(Cc2nc(-c3ccc(Cl)cc3)oc2C)CC1)c1ccccc1	-54*	23µM*	10%	18µM*	11	16µM*
CCCCCC(=O)/C=C/C=C\C/C=C\C/C=C\CCCC(=O)O	nt	nt	4%	nt	nt	nt
Cc1ccc(Cn2cc(CN3CC(N4CCN(C5CCN(C)CC5)CC4)CS3(=O)=O)nn2)cc1 (stereo not given)	24	-1%	nt	-3%	nt	nt
Cc1cnc(SCc2ccccn2)nc1C1CCCN(C(=O)c2ccc3c(c2)OCCO3)C1 (stereo not given)	nt	17%[9.04 µM]	nt	-7%	nt	nt
C/C(=N\NC(=O)c1nnn(-c2nonc2N)c1-c1ccc(Cl)c(Cl)c1)c1ccncc1	14	-6%	0%	15%	8	-17%
COc1ccc(NC(=O)[C@@H](NC(N)=O)C(C)C)cc1Cl	3	-1%	3%	-7%	3	13%
O=C(c1ccc(Oc2ccc(C(F)(F)F)cc2[N+](=O)[O-])cc1)N1CCOCC1	10	?	-2%	15µM*	10	3%
O=C(Cc1ccc(Cl)cc1)Nc1cccc(-c2nnc(-c3ccco3)o2)c1	29	?	0%	?	-2	-1%
COc1ccccc1NC(=O)CSc1nc2c(oc3ccccc32)c(=O)n1-c1ccccc1F	nt	13µM*	3%	9.2µM*	nt	nt
Cc1ccc(NC(=O)Cn2c(=O)oc3cc(S(=O)(=O)N4CCC(C)CC4)ccc32)cc1C	19	15µM*	5%	?	6	?
CCCn1nc(NC(=O)c2cccs2)c2cc3ccc(C)cc3nc21	-16	?	nt	?	-9	-27%
CN(C)c1ccc(/C=C2/C(=O)Nc3ccccc32)cc1	nt	?	27%[56.1 µM]	?	nt	nt
O=[N+]([O-])c1cc(C(F)(F)F)cc([N+](=O)[O-])c1NCCCN1CCOCC1	12	-19%	3%	?	-7	-6%
O=C(NC1CCCCNC1=O)c1ccccc1 (stereo not given)	nt	21%	nt	-22%	-5	-16%
COCCn1c(-c2ccccc2)cnc1SCC(=O)Nc1cccc2ccccc12	?	?	1%	?	19	?
O=C(NCCc1csc(-c2cccnc2)n1)c1ccccc1	-1	-18%	4%	-28%	5	-5%
CCS(=O)(=O)c1ncc(N(Cc2ccco2)Cc2sccc2C)c(C(=O)Nc2ccc(C)cc2C)n1	nt	?	7%	?	nt	nt
C[C@H]1C[C@H]2[C@@H]3CCC4=CC(=O)C=C[C@]4(C)[C@@]3(Cl)[C@@H](O)C[C@]2(C)[C@@]1(O)C(=O)CO	-59*	?	0%	?	4	14%
CCN(CC)CCNC(CC(=O)Nc1ccc(Cl)cc1Cl)C(=O)O (stereo not given)	-12	26%	2%	-6%	-20	-2%
COc1ccc(C(O)c2nc(-c3cc(F)cc(F)c3)cs2)cc1 (stereo not given)	-16	16µM*	nt	16µM*	nt	nt
COc1ccc(CCNC(=O)c2ccc3c(c2)N(Cc2cccc(C)c2)C(=O)c2ccccc2S3(=O)=O)cc1OC	nt	8.2µM*	5%	12µM*	nt	nt
CCOC(=O)N1CCC(NC(=O)c2cnn(-c3ccc(F)cc3F)c2C2CCN(C(=O)OC(C)(C)C)CC2)CC1	nt	5%	-6%	-20%	nt	nt
COc1cc2c(cc1O)CCC1C2CC[C@@]2(C)C1CC[C@@H]2O (stereo not given in full)	nt	2.4µM*	10%[56.1 µM]	1.9µM*	nt	nt
OCc1ccccc1N=c1ssnc1Cl	nt	nt	4%	nt	nt	0%
COc1ccc(CCNC(=O)C(=O)NCC2OCCN2S(=O)(=O)c2ccc(Cl)cc2)cc1OC (stereo not given)	6	?	nt	18µM*	-4	?
SMILES	IL-1B inflam inh	TDP1 cell CPT	TDP1 inh	DT40 TDP1 no CPT	Giardia kill	ELG1 DNA repair
NC(=O)c1cccc(-c2ccnc3c2CC(C(=O)NCc2cccc(Cl)c2)O3)c1 (stereo not given)	0	16µM*	nt	15µM*	nt	nt
COc1ccccc1/C=C/C=N/NC(=O)c1cccs1	-15	21µM*	6%	6.5µM*	0	?
O=C(c1ccco1)N1CCN(Cc2csc(-c3ccccc3Cl)n2)CC1	-1	?	9%	21µM*	-10	?
Cc1ccc(O)c(/C=N/NC(=O)c2[nH]ncc2Br)c1	-10	-9%	0%	15µM*	23	?
Cc1ccc(S(=O)(=O)N(CCC(=O)O)c2ccccc2)cc1	0	-5%	1%	0%	11	14%
Cc1ccc(C)c(NC(=O)N2CC=C(c3c[nH]c4ccccc34)CC2)c1	nt	?	11%	?	nt	nt
CCCCCc1c(CC)ncn1CCc1ccccc1OC	?	4.6µM*	nt	2.9µM*	nt	nt
CCC(C)(C)NC(=O)CN(C(=O)C(=O)Nc1ccc2c(c1)OCCO2)C1CC1	-2	5%	9%	-10%	-3	20%
COc1ccc(S(=O)(=O)N2CCCOC2CNC(=O)C(=O)NCCc2ccco2)cc1C (stereo not given)	51	5.8µM*	6%	7.3µM*	9	1%
CCc1nnc2c(N3CCN(c4cc(Cl)ccc4C)CC3)nc3ccccc3n12	nt	-5%	0%	-13%	nt	nt
Cn1cnc(S(=O)(=O)N2CCC(C(=O)Nc3ccc(F)cc3F)CC2)c1	nt	9%	6%	-16%	nt	nt
CC(C)C(=O)NC(Nc1ccccc1F)C(Cl)(Cl)Cl (stereo not given)	6	?	4%	?	-3	3%
CN(CC(=O)Nc1ccc(Cl)c(C(F)(F)F)c1)C(=O)C1CCC1	-6	?	nt	?	-16	-1%
CC(=O)N1Cc2cc([N+](=O)[O-])ccc2Oc2ccccc21	11	0%	0%	-4%	0	-12%
Nc1[nH]c(C(=O)c2ccc(Br)cc2)c(-c2ccc(Br)cc2)c1C(=O)NCCc1c[nH]c2ccccc12	10	?	nt	18µM*	nt	nt
NC(COCc1ccccc1)c1csc(Nc2ccc(C(=O)c3ccccc3)cc2)n1 (stereo not given)	-66*	15µM*	nt	?	nt	nt
CC(C)(C)n1nnnc1SCC(=O)Nc1nn(-c2ccccc2)nc1C(N)=O	9	2%	0%	-28%	-3	-5%
COc1cnn(-c2ccccc2)c(=O)c1SCc1ccc(Cl)cc1Cl	-51*	29µM*	-1%	21µM*	-2	-5%
Cc1ccc2c(C)nc(Nc3nc(CSc4nc5ccccc5[nH]4)cc(=O)[nH]3)nc2c1	-86*	12µM*	-4%	12µM*	6	4.6µM*
Cc1ccc(-n2c(C)cc(C(=O)COC(=O)c3c(C)noc3C)c2C)cc1	-58*	9.2µM*	11%	9.2µM*	-13	?
